# Laboratory results from PubChem BioAssay (EPA / NIEHS).
# Results filed as inconclusive are left out. The source made the active and inactive calls. Rule for the calls, unless noted: active = hit-call score of the fitted dose curve at least 0.9, where 1 is the maximum; inactive = score below 0.9.
# Legend:
# [1] = target: Hepatocyte nuclear factor 4-alpha (Homo sapiens) (UniProt P41235); assay: ATG_HNF4a_TRANS: Attagene TRANS-FACTORIAL HepG2 Assay for human Hepatocyte Nuclear Factor 4 alpha (HNF4a) (AID 2282982; active = hit-call score of the fitted dose curve at least 0.9, where 1 is the maximum); details: HepG2 HNF4a transactivation reporter, mRNA readout
# Procedure, shortened: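 HepG2 cells transiently transfected with HNF4a-Gal4 chimera and GAL4-UAS reporter units, dosed for 24 h. Reporter mRNA measured by RT-PCR, fluorescent primer extension and capillary electrophoresis; gain-of-signal fitted relative to DMSO.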
# [2] = ATG_M_32_TRANS: Attagene TRANS-FACTORIAL HepG2 Assay for M32 Transcription Factor (Internal Marker) (AID 2282984; active = hit-call score of the fitted dose curve at least 0.9, where 1 is the maximum); details: HepG2 Attagene TRANS M32 internal marker reporter
# Procedure, shortened: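 HepG2 cells transiently transfected with GAL4-UAS reporter units, dosed for 24 hours. Reporter mRNA quantified by RT-PCR, 6-FAM labelling, HpaI digestion and capillary electrophoresis; internal-marker signal fitted upward relative to DMSO.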
# [3] = target: Transcriptional activator Myb (Homo sapiens) (UniProt P10242); assay: ATG_Myb_CIS: Attagene CIS-FACTORIAL HepG2 Assay for human Myeloblastosis (Myb) Proto-Oncogene Transcription Factor (AID 2282986); details: HepG2 Attagene CIS-FACTORIAL Myb reporter transcription; actives raise or lower the signal
# Procedure, shortened: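 Reporter transcript levels, quantified by fluorescent RT-PCR and capillary electrophoresis, serve as the read-out. Transfected HepG2 cells carrying cis-promoter reporter units are dosed for 24 hours, and curves are fitted bidirectionally against DMSO controls.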
# [4] = target: Nuclear respiratory factor 1 (Homo sapiens) (UniProt Q16656); assay: ATG_NRF1_CIS: Attagene CIS-FACTORIAL HepG2 Assay for human Nuclear Respiratory Factor 1 (NRF1) Orphan Gene (AID 2282987); details: HepG2 NRF1 cis-element reporter, Attagene multiplex; actives raise or lower the signal
# Procedure, shortened: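 Multiplexed cis-reporter assay, HepG2 cells, 24 h treatment. Total RNA → oligo(dT) RT → PCR with reporter-specific primers → 6-FAM primer extension → HpaI cut → CE. Bidirectional fit vs DMSO.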
# [5] = ATG_NFI_CIS: Attagene CIS-FACTORIAL HepG2 Assay for human Nuclear Factor I (NFI) (AID 2282989); details: HepG2 cis-regulatory reporter, NFI response element transcription; actives raise or lower the signal
# Procedure, shortened: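 Reporter transcripts were measured by RT-PCR with fluorescent primer extension and capillary electrophoresis 24 h post-treatment. HepG2 cells carried transiently transfected cis-regulated reporter constructs reporting endogenous factor activity; gain or loss fitted against DMSO baseline.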
# [6] = target: Myc proto-oncogene protein (Homo sapiens) (UniProt P01106); assay: ATG_Myc_CIS: Attagene CIS-FACTORIAL HepG2 Assay for human Myelocytomatosis (Myc) Proto-Oncogene Transcription Factor (AID 2282990); details: HepG2, Attagene cis-reporter transcription factor activity; actives raise or lower the signal
# Procedure, shortened: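 Read-out: fluorescent reporter mRNA fragments resolved by capillary electrophoresis after RT-PCR. Human HepG2 liver cells carried transfected cis-element reporter units and were dosed for 24 h. Gain or loss of signal fitted relative to DMSO baseline.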
# [7] = ATG_NF_kB_CIS: Attagene CIS-FACTORIAL HepG2 Assay for human Nuclear Factor Kappa B (NF-kB) (AID 2282991); details: HepG2 Attagene cis-factorial NF-kB reporter mRNA; actives raise or lower the signal
# Procedure, shortened: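 Transient MRTU transfection of human HepG2 liver cells → 24 h chemical exposure → total RNA, oligo(dT) RT → PCR, 6-FAM primer extension, HpaI digest 2 h 37 C → CE fragment analysis. Bidirectional fitting, DMSO negative control.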
# [8] = ATG_NRF2_ARE_CIS: Attagene CIS-FACTORIAL HepG2 Assay for human Nuclear Factor Erythroid 2 Related Factor 2 (NFR2) response to Antioxidant Response Elements (ARE) (AID 2282992); details: HepG2 Attagene ARE/NRF2 reporter, transcription factor activity; actives raise or lower the signal;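 for AC50: reporter mRNA level measured by RT-PCR and capillary electrophoresis fluorescence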
# Procedure, shortened: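 HepG2 cells transiently transfected with multiplexed cis-element reporter constructs, 24 h after chemical dosing; reporter mRNA quantified by RT-PCR, fluorescent primer extension, HpaI digestion and capillary electrophoresis. Bidirectional fit relative to DMSO.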
# [9] = ATG_Oct_MLP_CIS: Attagene CIS-FACTORIAL HepG2 Assay for human Octamer-Binding Transcription Factor (Oct) (AID 2282993); details: HepG2 Attagene cis-factorial Oct reporter, mRNA; actives raise or lower the signal
# Procedure, shortened: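 Readout is reporter transcript level from RT-PCR with fluorescent primer extension and capillary electrophoresis, fitted in both directions against DMSO. Transfected HepG2 reporter units report endogenous factor activity after 24 h dosing.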
# [10] = target: Cellular tumor antigen p53 (Homo sapiens) (UniProt P04637); assay: ATG_p53_CIS: Attagene CIS-FACTORIAL HepG2 Assay for human p53 Transcription Factor (AID 2282994); details: HepG2 p53 cis-element reporter, Attagene mRNA; actives raise or lower the signal
# Procedure, shortened: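 HepG2 cells transiently transfected with cis-regulated multiple reporter transcription units, dosed 24 h. Reporter mRNA measured by RT-PCR, 6-FAM primer extension, HpaI digestion and capillary electrophoresis; bidirectional fit relative to DMSO.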
# [11] = target: Nuclear receptor subfamily 4 group A member 2 (Homo sapiens) (UniProt P43354); assay: ATG_NURR1_TRANS: Attagene TRANS-FACTORIAL HepG2 Assay for human Nuclear Receptor Related Protein 1 (NURR1) (AID 2282985; active = hit-call score of the fitted dose curve at least 0.9, where 1 is the maximum); details: HepG2 Attagene TRANS reporter, mRNA readout
# Procedure, shortened: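 HepG2 cells transiently transfected with NURR1-Gal4 chimera and GAL4-UAS reporter units; after 24 hr compound exposure, reporter mRNA quantified by RT-PCR and capillary electrophoresis; gain of signal fitted against DMSO.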
# [12] = ATG_M_06_TRANS: Attagene TRANS-FACTORIAL HepG2 Assay for M06 Transcription Factor (Internal Marker) (AID 2282983; active = hit-call score of the fitted dose curve at least 0.9, where 1 is the maximum); details: HepG2 Attagene TRANS M06 internal marker reporter
# Procedure, shortened: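 Transfect HepG2 with MRTUs → dose compounds 24 h → isolate RNA, oligo(dT) RT → PCR with reporter primers → 6-FAM primer extension → HpaI digest → CE fragment analysis. Positive direction vs DMSO.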
# [13] = BSK_3C_uPAR: BioMAP Diversity Plus: 3C Assay for Urokinase-type plasminogen activator receptor (uPAR) Biomarker Activity (AID 2282998); details: BioMAP 3C HUVEC, uPAR biomarker ELISA; actives raise or lower the signal
# Procedure, shortened: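 Cell-surface uPAR on HUVEC (3C system) read by ELISA at 24 h post-treatment, with DMSO as baseline and fitting in both directions. Parallel cultures stained with SRB to flag overt cytotoxicity.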
# [14] = BSK_3C_VCAM1: BioMAP Diversity Plus: 3C Assay for Vascular cell adhesion molecule 1 (VCAM1) Biomarker Activity (AID 2282999); details: BioMAP 3C HUVEC, VCAM1 ELISA, cytokine-stimulated; actives raise or lower the signal
# Procedure, shortened: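 Human umbilical vein endothelial cells (3C system), biomarker read by ELISA 24 h after dosing; bidirectional fit against DMSO baseline. Cytotoxicity tracked by SRB total-protein staining in parallel cultures at biomarker time.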
# Chain of Transcriptional activator Myb (Homo sapiens) (P10242 whole entry, looked up): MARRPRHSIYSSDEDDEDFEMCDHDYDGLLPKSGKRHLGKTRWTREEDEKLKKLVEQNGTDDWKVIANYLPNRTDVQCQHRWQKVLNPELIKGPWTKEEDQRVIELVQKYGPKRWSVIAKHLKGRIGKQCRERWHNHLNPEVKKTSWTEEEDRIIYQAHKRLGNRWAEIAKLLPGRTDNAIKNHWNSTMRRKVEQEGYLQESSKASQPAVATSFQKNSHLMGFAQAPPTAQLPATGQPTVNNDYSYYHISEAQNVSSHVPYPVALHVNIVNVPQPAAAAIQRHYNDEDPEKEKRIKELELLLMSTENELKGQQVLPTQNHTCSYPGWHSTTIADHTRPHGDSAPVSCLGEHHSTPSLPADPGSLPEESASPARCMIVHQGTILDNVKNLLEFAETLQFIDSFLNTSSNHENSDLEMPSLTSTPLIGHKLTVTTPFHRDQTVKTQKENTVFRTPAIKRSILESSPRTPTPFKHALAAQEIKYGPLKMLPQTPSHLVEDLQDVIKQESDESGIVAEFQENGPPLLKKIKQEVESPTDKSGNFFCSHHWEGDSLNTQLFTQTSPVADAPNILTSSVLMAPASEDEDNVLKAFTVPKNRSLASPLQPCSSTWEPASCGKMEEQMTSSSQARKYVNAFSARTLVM
# Chain of Cellular tumor antigen p53 (Homo sapiens) (P04637 whole entry, looked up): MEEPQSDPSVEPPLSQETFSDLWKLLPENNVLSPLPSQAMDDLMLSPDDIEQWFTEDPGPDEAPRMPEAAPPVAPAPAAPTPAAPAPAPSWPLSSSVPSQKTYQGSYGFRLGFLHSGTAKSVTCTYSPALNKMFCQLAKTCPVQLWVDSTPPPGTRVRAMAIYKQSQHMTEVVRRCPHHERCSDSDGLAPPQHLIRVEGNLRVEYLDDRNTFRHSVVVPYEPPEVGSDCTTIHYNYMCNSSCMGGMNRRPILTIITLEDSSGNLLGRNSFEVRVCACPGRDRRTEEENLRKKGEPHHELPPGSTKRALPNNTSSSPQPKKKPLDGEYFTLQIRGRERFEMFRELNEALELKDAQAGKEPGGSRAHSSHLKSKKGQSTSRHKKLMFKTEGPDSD
# Chain of Nuclear respiratory factor 1 (Homo sapiens) (Q16656 whole entry, looked up): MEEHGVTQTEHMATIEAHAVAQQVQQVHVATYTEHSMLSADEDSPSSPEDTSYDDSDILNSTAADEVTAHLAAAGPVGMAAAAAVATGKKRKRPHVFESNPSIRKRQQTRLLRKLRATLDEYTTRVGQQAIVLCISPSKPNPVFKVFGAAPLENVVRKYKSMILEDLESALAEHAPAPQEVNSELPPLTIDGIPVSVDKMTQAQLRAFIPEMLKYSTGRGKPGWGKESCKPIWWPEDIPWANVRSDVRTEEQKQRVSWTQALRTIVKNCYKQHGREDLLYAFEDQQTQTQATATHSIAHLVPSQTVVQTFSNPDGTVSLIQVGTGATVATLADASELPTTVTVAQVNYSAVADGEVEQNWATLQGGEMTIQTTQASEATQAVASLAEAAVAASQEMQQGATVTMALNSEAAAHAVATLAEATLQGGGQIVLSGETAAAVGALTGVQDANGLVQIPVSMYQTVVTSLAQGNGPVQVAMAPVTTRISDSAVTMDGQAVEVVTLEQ
# Chain of Myc proto-oncogene protein (Homo sapiens) (P01106 whole entry, looked up, the tested form may be a part): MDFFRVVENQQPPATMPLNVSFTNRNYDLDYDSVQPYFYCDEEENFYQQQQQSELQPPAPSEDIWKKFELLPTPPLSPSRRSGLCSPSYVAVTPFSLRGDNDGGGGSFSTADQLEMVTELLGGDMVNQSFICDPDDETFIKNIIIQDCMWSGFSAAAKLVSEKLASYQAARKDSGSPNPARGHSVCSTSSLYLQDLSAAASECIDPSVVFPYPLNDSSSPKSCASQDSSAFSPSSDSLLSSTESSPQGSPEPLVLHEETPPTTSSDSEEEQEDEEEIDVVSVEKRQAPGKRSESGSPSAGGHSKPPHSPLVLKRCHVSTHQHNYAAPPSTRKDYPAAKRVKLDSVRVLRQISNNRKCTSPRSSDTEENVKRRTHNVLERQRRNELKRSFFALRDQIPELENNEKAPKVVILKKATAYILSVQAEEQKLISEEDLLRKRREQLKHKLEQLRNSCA
# Chain of Nuclear receptor subfamily 4 group A member 2 (Homo sapiens) (P43354 whole entry, looked up, the tested form may be a part): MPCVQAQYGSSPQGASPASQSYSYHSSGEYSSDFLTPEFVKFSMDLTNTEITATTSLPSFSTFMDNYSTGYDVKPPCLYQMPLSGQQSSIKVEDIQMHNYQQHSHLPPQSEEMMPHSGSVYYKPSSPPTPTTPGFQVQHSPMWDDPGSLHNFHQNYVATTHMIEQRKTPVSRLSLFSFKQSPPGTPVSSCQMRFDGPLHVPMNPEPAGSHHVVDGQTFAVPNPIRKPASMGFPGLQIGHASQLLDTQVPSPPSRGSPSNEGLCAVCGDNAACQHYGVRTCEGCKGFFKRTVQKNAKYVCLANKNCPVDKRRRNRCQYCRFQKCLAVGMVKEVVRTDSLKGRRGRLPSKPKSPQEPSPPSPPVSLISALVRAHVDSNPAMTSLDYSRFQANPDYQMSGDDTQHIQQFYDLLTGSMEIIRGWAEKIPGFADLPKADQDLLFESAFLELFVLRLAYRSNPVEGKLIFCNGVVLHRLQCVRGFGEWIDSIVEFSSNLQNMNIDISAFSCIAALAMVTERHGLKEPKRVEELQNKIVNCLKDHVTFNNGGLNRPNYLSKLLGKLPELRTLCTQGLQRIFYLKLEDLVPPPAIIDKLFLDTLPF
# Chain of Hepatocyte nuclear factor 4-alpha (Homo sapiens) (P41235 whole entry, looked up, the tested form may be a part): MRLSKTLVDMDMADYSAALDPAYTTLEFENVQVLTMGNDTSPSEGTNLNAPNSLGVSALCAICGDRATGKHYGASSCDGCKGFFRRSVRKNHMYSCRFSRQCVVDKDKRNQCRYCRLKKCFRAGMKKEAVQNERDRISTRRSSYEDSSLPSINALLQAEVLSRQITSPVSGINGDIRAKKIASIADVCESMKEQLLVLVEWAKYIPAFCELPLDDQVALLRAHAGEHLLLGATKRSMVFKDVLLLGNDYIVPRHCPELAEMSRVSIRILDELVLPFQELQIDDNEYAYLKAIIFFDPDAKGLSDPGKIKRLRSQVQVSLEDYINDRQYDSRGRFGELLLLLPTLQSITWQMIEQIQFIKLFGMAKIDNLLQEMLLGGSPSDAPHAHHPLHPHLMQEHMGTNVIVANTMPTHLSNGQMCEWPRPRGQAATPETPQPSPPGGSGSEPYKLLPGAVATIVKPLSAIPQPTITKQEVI
smiles,measurement,setting,value
CC(=O)CC(C)(C)C1CCCCC1,outcome,[1],inactive
same,outcome,[2],inactive
same,outcome,[3],inactive
same,outcome,[4],inactive
same,outcome,[5],inactive
same,outcome,[6],inactive
same,outcome,[7],inactive
same,outcome,[8],inactive
same,outcome,[9],inactive
same,outcome,[10],inactive
CCCCCCCCCCO[C@@H]1O[C@H](CO)[C@@H](O)[C@H](O)[C@H]1O,outcome,[11],inactive
same,outcome,[3],inactive
same,outcome,[4],inactive
same,outcome,[5],inactive
same,outcome,[6],inactive
same,AC50,[8],100 µM (active)
same,outcome,[9],inactive
c1ccc(Sc2ccccc2)cc1,outcome,[12],inactive
same,outcome,[11],inactive
same,outcome,[3],inactive
same,outcome,[4],inactive
same,outcome,[5],inactive
same,outcome,[6],inactive
same,outcome,[7],inactive
same,outcome,[8],inactive
same,outcome,[9],inactive
same,AC50,[13],32 µM (active)
same,AC50,[14],39.1 µM (active)
NNC(=O)OCc1ccccc1,outcome,[12],inactive
same,outcome,[2],inactive
same,outcome,[11],inactive
same,outcome,[3],inactive
same,outcome,[4],inactive
same,outcome,[5],inactive
same,outcome,[6],inactive
same,outcome,[7],inactive
same,outcome,[8],inactive
same,outcome,[9],inactive
CC/C=C\CCCCO,outcome,[1],inactive
same,outcome,[2],inactive
same,outcome,[11],inactive
same,outcome,[3],inactive
same,outcome,[4],inactive
same,outcome,[5],inactive
same,outcome,[6],inactive
same,outcome,[7],inactive
same,outcome,[8],inactive
same,outcome,[9],inactive
same,outcome,[10],inactive
O=C(O)C(F)(F)C(F)(F)C(F)(F)C(F)(F)C(F)(F)C(F)(F)C(F)(F)C(F)F,outcome,[13],inactive
same,outcome,[14],inactive
[Na+],outcome,[3],inactive
same,outcome,[4],inactive
same,outcome,[5],inactive
same,outcome,[6],inactive
same,outcome,[7],inactive
same,outcome,[8],inactive
same,outcome,[9],inactive
same,outcome,[10],inactive
